Compound activity as filed in PubChem.
Rab9 promoter act = activates the Rab9 promoter. Huh7 Rab9 promoter-luciferase reporter, luminescence, 24 h. Potency, µM (top dose mostly 9.22 µM), actives largely listed as activators. hit rate 2.8% among 320,000. AID 485297; further: nearly all actives have a fitted effect of over 60% in size
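Huh7 reporter line, Rab9 promoter upstream of luciferase. Compound exposure 24 h at 37 °C in reduced-serum medium with 10% FBS. Read-out: luminescence.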
NPC1 prom act = activators of NPC1 promoter | Potency, µM (highest dose often 9.22 µM), hits mostly activators | hit rate 2.4% among 320,000 | Huh7 NPC1 promoter luciferase reporter, 24 h; further: nearly all actives have a fitted effect of over 60% in size
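NPC1 promoter–luciferase Huh7 cells; 24 h compound; luminescence.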
ELG1 genotoxic = genotoxicity induction in ELG1-luciferase HEK293T cells; HEK293T ELG1-luciferase reporter, luminescence, 16 h; Potency, µM (titrated, usually from 46 µM), actives largely listed as activators; hit rate 1.3% among 330,000; further: nearly all actives have a fitted effect of over 60% in size
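ELG1-luciferase HEK293T cells, 2,000/well; compound pinned in; 16 hr, 37 °C, 5% CO2; ONE-Glo, 30 min RT; luminescence on CCD imager.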
FLuc modulator = firefly luciferase modulation, counter-screen for miR-21 project | P08659 | purified FLuc, Km substrates, luminescence inhibition | Potency, µM (doses to about 57.5 µM), usual class: inhibitors | hit rate 6.9% among 360,000; further: nearly all actives have a fitted effect of over 55% in size
Target sequence (P08659 whole entry, looked up): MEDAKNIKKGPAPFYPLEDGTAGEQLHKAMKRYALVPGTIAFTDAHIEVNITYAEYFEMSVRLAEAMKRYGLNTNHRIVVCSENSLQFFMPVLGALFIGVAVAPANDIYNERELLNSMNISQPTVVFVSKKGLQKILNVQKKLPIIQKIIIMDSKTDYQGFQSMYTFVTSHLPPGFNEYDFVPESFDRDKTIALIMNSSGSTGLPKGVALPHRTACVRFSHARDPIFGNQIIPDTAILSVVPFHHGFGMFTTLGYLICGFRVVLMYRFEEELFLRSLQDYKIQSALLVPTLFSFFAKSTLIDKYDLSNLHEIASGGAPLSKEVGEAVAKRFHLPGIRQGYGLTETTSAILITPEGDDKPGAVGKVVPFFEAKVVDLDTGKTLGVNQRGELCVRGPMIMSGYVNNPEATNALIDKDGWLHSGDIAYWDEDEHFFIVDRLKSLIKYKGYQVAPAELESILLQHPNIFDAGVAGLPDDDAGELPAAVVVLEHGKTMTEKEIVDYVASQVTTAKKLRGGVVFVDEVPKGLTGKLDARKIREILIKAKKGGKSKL
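Purified P. pyralis luciferase, 10 nM final, with Km-level 10 uM D-luciferin and 10 uM ATP in 50 mM Tris acetate pH 7.5, 10 mM Mg acetate, 0.01% Tween-20, 0.05% BSA; 6-point qHTS titration about 60 µM downward; luminescence read.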
ELG1 repair inh = blocks ELG1-dependent DNA repair in HEK293T cells; HEK293T ELG1-luciferase reporter, luminescence, 16 h; DNA damage induced by 5-fluorouridine; Potency, µM (titrated, usually from 46.1 µM), usual class: inhibitors; hit rate 2.3% among 330,000; AID 504467; further: nearly all actives have a fitted effect of over 55% in size
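Cells (2,000 per well) received 5-fluorouridine plus test compound or DMSO and were incubated 16 hr at 37 °C, 5% CO2. Luciferase activity was read by luminescence 30 min after ONE-Glo addition; signal suppression marked inhibition of damage-induced ELG1 function.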
SMN2 splice up = enhancers of SMN2 splice variant expression | HEK293 SMN2-luciferase splicing reporter, luminescence, 30-36 h | Potency, µM (doses to about 46.1 µM), usual class: activators | hit rate 2.8% among 210,000 | AID 1458; further: nearly all actives have a fitted effect of over 55% in size
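HEK293 cells carry an SMN2 […]–luciferase reporter in which exon 7 inclusion puts luciferase in frame. Cells were plated 10-12 h before compound addition, then incubated 30-36 h at 37C. ONE-Glo luminescence was read; sodium butyrate at 4.5 mM final served as control.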
A number is an active result; [ ] = remark or other dose. Shown are actives, neighbours in structure and some others; about 9.2% of the full set was active somewhere. The call rests on the fitted dose curve; in most records, active means well fitted curve in the direction sought with a large enough effect; inconclusive means small, poorly fitted or top-dose-only effect, or another doubt; inactive means no such curve, though single readings can be large; an effect the other way counts as inactive or inconclusive.

`CC(=O)c1cc(C(=O)N2CCc3c([nH]c4ccccc34)C2CC(C)C)[nH]n1` (stereo unspecified) gave Rab9 promoter act inactive, NPC1 prom act inactive, ELG1 genotoxic inactive, FLuc modulator inactive and ELG1 repair inh inconclusive.
Screening CC(=O)c1cnc2c(-c3ccc(Cl)cc3)cnn2c1C returned Rab9 promoter act inconclusive, NPC1 prom act inactive, ELG1 genotoxic inconclusive, FLuc modulator inconclusive, ELG1 repair inh inconclusive and SMN2 splice up 13µM.
Screening Cc1cc(=O)[nH]c2ccc(S(=O)(=O)N3CCOCC3)cc12 returned Rab9 promoter act inactive, NPC1 prom act inactive, ELG1 genotoxic inconclusive, FLuc modulator inactive and ELG1 repair inh inactive.
Screening CCOc1cc(-c2nc(-c3ccccc3)c(-c3cc([N+](=O)[O-])ccc3C)[nH]2)ccc1O returned FLuc modulator inactive and SMN2 splice up inactive.
Screening CC(C)c1ccc(CN(C(=O)/C=C/c2ccco2)C2CCS(=O)(=O)C2)cc1 (stereo unspecified) returned Rab9 promoter act inactive, NPC1 prom act inactive, ELG1 genotoxic inactive, FLuc modulator inactive and ELG1 repair inh inactive.
`Cc1cccc(NC(=O)Nc2ccc3c(c2)CCC3)c1` gave Rab9 promoter act 1.8µM, NPC1 prom act 2µM, ELG1 genotoxic inconclusive, FLuc modulator 3µM and ELG1 repair inh inconclusive.
Screening CCOc1ccc(/C=C2\SC(=S)N(CC(=O)N(CCO)C(C)(C)C)C2=O)cc1 returned Rab9 promoter act inactive, NPC1 prom act inactive, ELG1 genotoxic inactive, FLuc modulator 12µM, ELG1 repair inh inactive and SMN2 splice up inactive.
Screening CCS(=O)(=O)N1CCc2cc(C(=O)NCCc3ccccc3)ccc21 returned FLuc modulator inactive.
`c1ccc(CCN2CCN(c3ncnc4c3cnn4-c3ccccc3)CC2)cc1` gave Rab9 promoter act inactive, NPC1 prom act inactive, ELG1 genotoxic inactive, FLuc modulator inactive, ELG1 repair inh inconclusive and SMN2 splice up inactive.
CCCN(CCC)Cc1c(C(=O)N/N=C/C(C)=C\c2ccco2)nnn1-c1nonc1N was read as Rab9 promoter act inactive, NPC1 prom act inactive, ELG1 genotoxic inactive, FLuc modulator inactive and ELG1 repair inh 20.6µM.
Screening Cc1ccc(C(=O)CCC2CCCCC2=O)cc1 (stereo unspecified) returned Rab9 promoter act inconclusive, NPC1 prom act inconclusive, ELG1 genotoxic 21µM, FLuc modulator 13µM, ELG1 repair inh inconclusive and SMN2 splice up inactive.
Screening CCOc1ccc(NC(=O)NCc2ccc3c(c2)OCO3)cc1 returned Rab9 promoter act inactive, NPC1 prom act inactive, ELG1 genotoxic inactive, FLuc modulator inactive and ELG1 repair inh inactive.
Screening c1ccc(-c2cn(CC3CCCCC3)nn2)cc1 returned Rab9 promoter act 2.2µM, NPC1 prom act 3.5µM, ELG1 genotoxic inconclusive, FLuc modulator 15µM and ELG1 repair inh inconclusive.
For Cc1cc(-c2cn3ccccc3n2)c(C)n1-c1ccccc1 the results were Rab9 promoter act 1.12µM, NPC1 prom act 1.58µM, ELG1 genotoxic inactive, FLuc modulator 0.757µM, ELG1 repair inh inconclusive and SMN2 splice up 5.62µM.
`NNC(=O)c1ccc(CSc2cccc3cccnc23)cc1` gave Rab9 promoter act inactive, NPC1 prom act inactive, ELG1 genotoxic inactive, FLuc modulator inconclusive, ELG1 repair inh inactive and SMN2 splice up inactive.
COc1cc(/C=N/NC(=O)c2cccc(N3CCCC3=O)c2)ccc1O was read as Rab9 promoter act inactive, NPC1 prom act inactive, ELG1 genotoxic inactive, FLuc modulator inconclusive and ELG1 repair inh inactive.
COC(=O)C1CCN(C(=O)c2cc(-c3ccc(Cl)s3)nc3ccccc23)CC1 was read as Rab9 promoter act inactive, NPC1 prom act inactive, ELG1 genotoxic inactive, FLuc modulator inconclusive and ELG1 repair inh inconclusive.
C=CCOc1ccc(C2NC(=S)NC3=C2CCc2ccccc23)cc1 (stereo unspecified) was read as Rab9 promoter act inactive, NPC1 prom act inactive, ELG1 genotoxic inactive, FLuc modulator 6µM and ELG1 repair inh 5.2µM.
For COc1ccc(NC(=O)CS(=O)(=O)c2cn(CC(=O)N(C(C)C)C(C)C)c3ccccc23)c(OC)c1 the results were Rab9 promoter act inactive, NPC1 prom act inactive, ELG1 genotoxic inactive, FLuc modulator inactive and ELG1 repair inh inconclusive.
For COc1ccc(-c2ccc(SCc3ccccn3)nn2)cc1OC the results were Rab9 promoter act inactive, NPC1 prom act inactive, ELG1 genotoxic inactive, FLuc modulator inconclusive, ELG1 repair inh inactive and SMN2 splice up inactive.
Cc1cccc(-n2cc(-c3ccccc3)nc2SCC(=O)Nc2ccccc2Cl)c1 was read as FLuc modulator inactive.
For Cc1ccc(NC(=O)/C=C/c2ccc(C)o2)c(C)c1 the results were FLuc modulator inconclusive and SMN2 splice up inactive.
Screening O=C(/C=C/c1cn(-c2ccccc2)nc1-c1ccccc1)Nc1ccc(C(=O)O)cc1 returned Rab9 promoter act inconclusive, NPC1 prom act inactive, ELG1 genotoxic inactive, FLuc modulator 0.85µM and ELG1 repair inh inconclusive.
For Cc1ccc(C(=O)c2cn(Cc3ccc(F)cc3)c3nc(C)ccc3c2=O)cc1 the results were FLuc modulator inactive and SMN2 splice up inactive.
`Cn1c(CNC(=O)C2CCC(=O)N(CCc3cccc(F)c3)C2)nc2ccccc21` (stereo unspecified) gave Rab9 promoter act inactive, NPC1 prom act inactive, ELG1 genotoxic inactive, FLuc modulator inactive and ELG1 repair inh inactive.
Screening COc1ccc(NC(=O)CC2C(=O)N(c3ccccc3)C(=O)N2Cc2cccnc2)cc1 (stereo unspecified) returned FLuc modulator inactive.
Cc1nn(CC(=O)N2CCN(C)CC2)c(=O)c2ccccc12 was read as Rab9 promoter act inactive, NPC1 prom act inactive, ELG1 genotoxic inactive, FLuc modulator inactive and ELG1 repair inh inactive.
Screening O=C(COC(=O)C1CCC1)NCc1ccccc1Cl returned Rab9 promoter act inactive, NPC1 prom act inactive, ELG1 genotoxic inactive, FLuc modulator 23.9µM, ELG1 repair inh inactive and SMN2 splice up inactive.
`COc1ccc(/C=C/C(=O)c2ccc(OC)cc2OC)cc1` gave Rab9 promoter act inactive, NPC1 prom act inactive, ELG1 genotoxic inactive, FLuc modulator 12µM and ELG1 repair inh inactive.
`COc1cccc(NC(=S)Nc2cc(C)cc(C)n2)c1` gave Rab9 promoter act inactive, NPC1 prom act inactive, ELG1 genotoxic inactive, FLuc modulator 2.1µM and ELG1 repair inh inconclusive.
For CC(C)Oc1cccc(-c2cc(C(=O)N3CCN(c4ncccn4)CC3)c3ccccc3n2)c1 the results were Rab9 promoter act inactive, NPC1 prom act inactive, ELG1 genotoxic inactive, FLuc modulator 1.35µM, ELG1 repair inh 14.6µM and SMN2 splice up inactive.
Screening O=C1CC(c2ccccc2)Oc2cc(O)cc(O)c21 (stereo unspecified) returned Rab9 promoter act inactive, NPC1 prom act inactive, ELG1 genotoxic inconclusive, FLuc modulator 17µM and ELG1 repair inh inconclusive.
